Experimental data from PubChem BioAssay (NCATS).
Results filed as inconclusive are left out. Entries that show only a call come without a potency. Calls of active or inactive are those of the source. The call rests on the fitted dose curve; in most records, active means well fitted inhibition curve with a large enough effect; inconclusive means small, poorly fitted or top-dose-only effect; inactive means flat fitted curve, though single readings scatter.

Biological target: Voltage-gated inwardly rectifying potassium channel KCNH2 (Homo sapiens) (UniProt Q12809)
Experiment: qHTS Assay for Small Molecule Inhibitors of the Human hERG Channel Activity (AID 588834);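 further: lower thallium flux fluorescence means stronger hERG block; nearly all actives have a fitted effect of over 50% in size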
Settings: U2OS BacMam hERG, FluxOR thallium flux fluorescence; series mostly up to 46.1 µM
Summary of the method: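 In hERG-transduced U2OS cells, dye-loaded for 1 hr at room temperature in dark, test compounds incubated 10 min at 37 °C before thallium stimulation. AC50 values derived by Hill modelling of concentration-response.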
Potency means the concentration at half of the fitted maximal effect.

Chain of Voltage-gated inwardly rectifying potassium channel KCNH2 (Homo sapiens) (Q12809 whole entry, looked up): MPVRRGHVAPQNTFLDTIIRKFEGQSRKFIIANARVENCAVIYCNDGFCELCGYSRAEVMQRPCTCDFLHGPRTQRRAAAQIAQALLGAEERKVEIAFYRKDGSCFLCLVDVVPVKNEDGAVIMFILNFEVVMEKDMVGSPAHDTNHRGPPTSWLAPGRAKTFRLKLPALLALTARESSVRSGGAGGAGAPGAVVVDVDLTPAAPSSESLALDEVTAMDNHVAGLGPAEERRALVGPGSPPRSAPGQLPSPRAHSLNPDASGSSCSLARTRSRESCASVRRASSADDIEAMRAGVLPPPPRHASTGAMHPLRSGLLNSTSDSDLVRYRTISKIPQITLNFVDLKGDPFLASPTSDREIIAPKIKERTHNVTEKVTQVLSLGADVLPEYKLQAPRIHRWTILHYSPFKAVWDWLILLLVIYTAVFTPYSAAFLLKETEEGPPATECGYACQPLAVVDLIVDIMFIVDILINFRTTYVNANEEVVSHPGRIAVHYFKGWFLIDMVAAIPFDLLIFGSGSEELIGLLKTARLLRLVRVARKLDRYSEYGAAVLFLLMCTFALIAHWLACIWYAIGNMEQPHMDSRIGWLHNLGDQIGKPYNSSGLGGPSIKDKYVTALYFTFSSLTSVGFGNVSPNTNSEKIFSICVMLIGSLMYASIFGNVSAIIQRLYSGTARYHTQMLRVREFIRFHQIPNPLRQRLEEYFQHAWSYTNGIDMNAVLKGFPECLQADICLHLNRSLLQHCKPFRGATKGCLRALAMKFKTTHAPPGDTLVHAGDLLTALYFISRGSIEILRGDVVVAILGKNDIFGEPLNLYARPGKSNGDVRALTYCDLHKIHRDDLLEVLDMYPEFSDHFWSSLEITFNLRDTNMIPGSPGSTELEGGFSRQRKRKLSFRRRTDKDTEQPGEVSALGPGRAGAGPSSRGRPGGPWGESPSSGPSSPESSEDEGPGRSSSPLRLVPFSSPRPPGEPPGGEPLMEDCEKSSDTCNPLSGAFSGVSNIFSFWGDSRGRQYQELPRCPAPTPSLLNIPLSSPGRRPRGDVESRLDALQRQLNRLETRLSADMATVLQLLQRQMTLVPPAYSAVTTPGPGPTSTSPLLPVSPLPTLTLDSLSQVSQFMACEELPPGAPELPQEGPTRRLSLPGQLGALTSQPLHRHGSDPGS

| Compound | Potency |
| --- | --- |
| CN[C@@H]1[C@@H](O[C@H]2O[C@H](CO)[C@@H](N)[C@H](O)[C@H]2O)O[C@H]2C[C@@H](N)[C@@H](O[C@H]3[C@H](O)[C@@H](O)[C@H](N)C[C@@H]3N)O[C@@H]2[C@@H]1O | inactive |
| N=C(N)c1ccc(/C=C/c2ccc(C(=N)N)cc2O)cc1 | inactive |
| C=C1c2c(Cl)ccc(O)c2C(O)=C2C(=O)[C@]3(O)C(O)=C(C(N)=O)C(=O)[C@@H](N(C)C)[C@@H]3[C@@H](O)[C@H]12 | inactive |
| O=C1NC(=O)[C@H]2[C@@H]1[C@@H]1C=C[C@H]2C1 | inactive |
| OC[C@H]1OC([S-])[C@H](O)[C@@H](O)[C@@H]1O.[Au+] (some centres undefined) | inactive |
| CCCCCCCCCCCCCCCC(=O)OC[C@@H](O)[C@H]1OC[C@H](O)[C@H]1O | inactive |
| O=C[C@H](O)[C@@H](O)[C@@H](O)[C@H](O)CO | inactive |
| O=C1/C(=C\c2cccs2)CCC/C1=C\c1cccs1 | inactive |
| H-RKDVY-OH | inactive |
| COc1cc2c(cc1OC)[C@@H](c1ccccc1)CN(C)CC2 | inactive |
| CCC(=O)c1ccc2c(c1)N(CCCN1CCN(CCO)CC1)c1ccccc1S2 | 5.01 µM (active) |
| CC(=C\c1ccccc1)/C=C1/SC(=S)N(CC(=O)O)C1=O | inactive |
| CO[C@@]1(NC(=O)C2SC(=C(C(N)=O)C(=O)O)S2)C(=O)N2C(C(=O)O)=C(CSc3nnnn3C)CS[C@@H]21 (some centres undefined) | 7.08 µM (active) |
| CCN(CC)C(=S)S | inactive |
| CCCCCCCCCCCCCC(=O)OCC(COP(=O)([O-])OCC[N+](C)(C)C)OC(=O)CCCCCCCCCCCCC (centres undefined) | inactive |
| CC(C)CN(C[C@@H](OP(=O)(O)O)[C@H](Cc1ccccc1)NC(=O)O[C@H]1CCOC1)S(=O)(=O)c1ccc(N)cc1 | inactive |
| O=C(CO)[C@@H](O)[C@H](O)[C@@H](O)C(=O)O | inactive |
| C=O | inactive |
| CC(=O)[C@H]1CC[C@H]2[C@@H]3C=CC4=CC(=O)CC[C@@]4(C)[C@H]3CC[C@]12C | inactive |
| CNC(C)CCC=C(C)C (centres undefined) | 1.58 µM (active) |

| Compound | Potency |
| --- | --- |
| C=C1[C@@H]2CC[C@@H](C2)C1(C)C | inactive |
| COc1ccc2c(c1)N(C[C@H](C)CN(C)C)c1ccccc1S2 | 8.91 µM (active) |
| CCN1C(=O)NC(c2ccccc2)C1=O (centres undefined) | inactive |
| C#C[C@]1(O)CC[C@H]2[C@@H]3CCC4=C(CCC(=O)C4)[C@H]3CC[C@@]21C | inactive |
| CC(=O)N[C@@H]([C@@H](O)[C@H](O)[C@H](O)CO)[C@@H](O)CC(=O)C(=O)O | inactive |
| CC(=O)[C@@]1(O)CC[C@H]2[C@@H]3C=C(Cl)C4=CC(=O)[C@@H]5C[C@@H]5[C@]4(C)[C@H]3CC[C@@]21C | inactive |
| O=C1c2c(O)cccc2[C@H]([C@@H]2O[C@H](CO)[C@@H](O)[C@H](O)[C@H]2O)c2cc(CO)cc(O)c21 | inactive |
| CC(C)CN(C[C@@H](O)[C@H](Cc1ccccc1)NC(=O)O[C@@H]1CCOC1)S(=O)(=O)c1ccc(N)cc1 | inactive |
| COc1ccc(C[C@H](C)NC[C@@H](O)c2ccc(O)c(NC=O)c2)cc1 | 14.1 µM (active) |
| CCCCCCCCCCCCCCCCCC[N+](C)(C)CCC[Si](OC)(OC)OC | inactive |
| CC(=NCc1ccccc1)c1ccccc1O | inactive |
| Cc1ncc(C[n+]2csc(CCO)c2C)c(N)n1 | inactive |
| CC(=O)N[C@@H](C=O)[C@@H](O)[C@H](O)[C@H](O)CO | inactive |
| NC(=O)c1cc[n+](CC2=C(C(=O)O)N3C(=O)[C@@H](NC(=O)C(c4ccccc4)S(=O)(=O)[O-])[C@H]3SC2)cc1 (some centres undefined) | inactive |
| CC[C@@H]1/C=C(\C)C[C@H](C)C[C@H](OC)[C@H]2O[C@@](O)(C(=O)C(=O)N3CCCC[C@H]3C(=O)O[C@H](/C(C)=C/[C@@H]3CC[C@@H](Cl)[C@H](OC)C3)[C@H](C)[C@@H](O)CC1=O)[C@H](C)C[C@@H]2OC | inactive |
| CC(C)[C@@H](C)/C=C/[C@@H](C)[C@H]1CC[C@H]2/C(=C/C=C3\C[C@@H](O)CC[C@@H]3C)CCC[C@]12C | inactive |
| CC(=O)NCCCS(=O)(=O)O | inactive |
| CC1(C)[C@H]2CC[C@]1(C)[C@H](O)C2 | inactive |
| CN[C@@H]1[C@@H](O)[C@@H](O[C@@H]2[C@@H](O)[C@H](OC3OC(CN)=CCC3N)[C@@H](N)C[C@H]2N)OC[C@]1(C)O (some centres undefined) | inactive |
